Laboratory results from PubChem BioAssay (EPA / NIEHS).
Records with an inconclusive call do not appear. Calls of active or inactive are those of the source. Rule for the calls: active = hit-call score of the fitted dose curve at least 0.9, where 1 is the maximum; inconclusive = response in the unintended direction; inactive = score below 0.9.

Tests used:
[1] = target: Estrogen receptor (Homo sapiens) (UniProt P03372); test: OT_ER_ERaERa_1440: Odyssey Thera (OT) 24-hour HEK293T Protein-Complementation Assay for Estrogen Receptor-alpha/-alpha Homodimer (AID 2283349);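 note: hits raise fluorescence above DMSO for agonists and antagonists alike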
Chain of Estrogen receptor (Homo sapiens) (P03372 whole entry, looked up, the tested form may be a part): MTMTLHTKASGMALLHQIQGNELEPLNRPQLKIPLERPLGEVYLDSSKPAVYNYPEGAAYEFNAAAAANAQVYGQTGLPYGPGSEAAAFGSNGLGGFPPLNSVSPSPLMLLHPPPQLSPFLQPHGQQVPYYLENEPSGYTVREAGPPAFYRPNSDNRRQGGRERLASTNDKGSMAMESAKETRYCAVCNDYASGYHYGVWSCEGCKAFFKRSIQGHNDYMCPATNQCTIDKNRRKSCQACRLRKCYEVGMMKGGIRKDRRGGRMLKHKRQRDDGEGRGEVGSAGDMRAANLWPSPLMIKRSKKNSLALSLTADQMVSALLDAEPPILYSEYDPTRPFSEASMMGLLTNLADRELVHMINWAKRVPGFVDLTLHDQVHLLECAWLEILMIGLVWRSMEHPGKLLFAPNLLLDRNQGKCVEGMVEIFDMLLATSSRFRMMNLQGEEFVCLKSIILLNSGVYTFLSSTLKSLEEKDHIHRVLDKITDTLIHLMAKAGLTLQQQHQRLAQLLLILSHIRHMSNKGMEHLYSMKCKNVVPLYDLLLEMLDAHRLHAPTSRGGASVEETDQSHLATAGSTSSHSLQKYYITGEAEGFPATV
Method in brief: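 HEK293T cells stably expressing the human ER alpha ligand-binding domain (aa 310-547) as a homodimer PCA were dosed for 24 hours. Fluorescence intensity was read by laser scanning cytometry, and gain of signal was fitted relative to DMSO vehicle.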

[2] = target: Estrogen receptor (Homo sapiens) (UniProt P03372); test: OT_ER_ERaERa_0480: Odyssey Thera (OT) 8-hour HEK293T Protein-Complementation Assay for Estrogen Receptor-alpha/-alpha Homodimer (AID 2283351);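 note: rise in fluorescence from reassembled reporter fragments on ERα LBD homodimer in nucleus or whole cell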
Method in brief: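 HEK293T cells stably expressing the human ERα ligand-binding domain (aa 310-547) as a homodimer PCA were dosed with compound for 8 h. Gain of fluorescence intensity versus DMSO vehicle was read by laser scanning cytometry.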

[3] = target: Estrogen receptor (Homo sapiens) + Estrogen receptor beta (Homo sapiens) (UniProt P03372+Q92731); test: OT_ER_ERaERb_0480: Odyssey Thera (OT) 8-hour HEK293T Protein-Complementation Assay for Estrogen Receptor-alpha/-beta Heterodimer (AID 2283352)
Chain of Estrogen receptor (Homo sapiens) + Estrogen receptor beta (Homo sapiens) (P03372 whole entry, looked up, the tested form may be a part): as above
Chain of Estrogen receptor (Homo sapiens) + Estrogen receptor beta (Homo sapiens) (Q92731 whole entry, looked up, the tested form may be a part): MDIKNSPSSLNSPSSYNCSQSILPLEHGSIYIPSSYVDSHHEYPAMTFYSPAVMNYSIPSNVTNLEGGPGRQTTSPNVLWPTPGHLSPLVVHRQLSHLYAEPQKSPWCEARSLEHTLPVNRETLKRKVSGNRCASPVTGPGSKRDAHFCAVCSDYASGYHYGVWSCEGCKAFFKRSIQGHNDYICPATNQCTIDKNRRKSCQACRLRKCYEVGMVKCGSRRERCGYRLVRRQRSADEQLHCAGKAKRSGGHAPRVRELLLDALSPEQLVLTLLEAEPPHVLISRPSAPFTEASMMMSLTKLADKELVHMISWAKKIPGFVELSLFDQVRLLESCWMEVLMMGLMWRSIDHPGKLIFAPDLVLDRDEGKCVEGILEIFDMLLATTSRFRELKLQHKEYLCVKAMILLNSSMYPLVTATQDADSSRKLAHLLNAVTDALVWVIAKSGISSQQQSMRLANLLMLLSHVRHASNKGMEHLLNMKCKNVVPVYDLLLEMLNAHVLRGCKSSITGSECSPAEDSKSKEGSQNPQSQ
Method in brief: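 Human HEK293T cells were treated for 8 hours and receptor heterodimerisation was detected through reconstitution of a fluorescent reporter split between ER-alpha and ER-beta ligand-binding domains. Activity was analysed as gain of signal against DMSO.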

[4] = target: Androgen Receptor/SRC-1 Co-activator, AR (gene 367) (UniProt P10275); test: OT_AR_ARSRC1_0960: Odyssey Thera (OT) 16-hour HEK293T Protein-Complementation Assay for Androgen Receptor/SRC-1 Co-activator (AID 2283353);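 note: actives raise the signal above DMSO so potency reflects increased AR and SRC-1 complex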
Chain of Androgen Receptor/SRC-1 Co-activator, AR (gene 367) (P10275 whole entry, looked up, the tested form may be a part): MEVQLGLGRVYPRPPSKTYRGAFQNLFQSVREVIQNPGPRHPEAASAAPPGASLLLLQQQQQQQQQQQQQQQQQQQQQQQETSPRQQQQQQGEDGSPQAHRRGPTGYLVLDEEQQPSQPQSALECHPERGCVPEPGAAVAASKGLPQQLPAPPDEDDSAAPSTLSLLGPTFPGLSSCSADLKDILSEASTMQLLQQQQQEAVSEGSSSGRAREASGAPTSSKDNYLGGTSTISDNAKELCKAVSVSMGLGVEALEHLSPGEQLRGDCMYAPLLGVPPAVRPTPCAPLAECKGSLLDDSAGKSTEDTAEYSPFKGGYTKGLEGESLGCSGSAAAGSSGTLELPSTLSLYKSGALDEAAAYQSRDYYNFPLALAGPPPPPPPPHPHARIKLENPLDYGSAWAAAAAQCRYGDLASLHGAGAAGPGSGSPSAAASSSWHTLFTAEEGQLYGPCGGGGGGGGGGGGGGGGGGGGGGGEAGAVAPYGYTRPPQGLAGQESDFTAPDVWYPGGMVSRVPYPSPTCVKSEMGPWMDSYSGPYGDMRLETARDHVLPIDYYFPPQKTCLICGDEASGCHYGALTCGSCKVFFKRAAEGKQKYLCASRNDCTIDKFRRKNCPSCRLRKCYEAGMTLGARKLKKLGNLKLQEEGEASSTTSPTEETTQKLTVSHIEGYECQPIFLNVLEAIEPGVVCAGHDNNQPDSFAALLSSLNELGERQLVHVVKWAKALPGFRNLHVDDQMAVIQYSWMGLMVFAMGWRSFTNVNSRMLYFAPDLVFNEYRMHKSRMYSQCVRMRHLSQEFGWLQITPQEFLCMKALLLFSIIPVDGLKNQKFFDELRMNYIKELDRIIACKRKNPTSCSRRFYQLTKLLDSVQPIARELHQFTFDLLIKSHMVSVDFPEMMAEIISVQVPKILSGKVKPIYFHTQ
Method in brief: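 HEK293T cells stably expressing AR and SRC-1 fused to split Venus YFP fragments via (Gly4Ser)2 linkers were dosed for 16 h. Nuclear/cytoplasmic fluorescence ratio at 488 nm, ≥400 cells per image, fitted for gain of signal versus DMSO.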

[5] = target: Androgen Receptor/SRC-1 Co-activator, AR (gene 367) (UniProt P10275); test: OT_AR_ARSRC1_0480: Odyssey Thera (OT) 8-hour HEK293T Protein-Complementation Assay for Androgen Receptor/SRC-1 Co-activator (AID 2283354);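 note: hits raise the complementation signal above DMSO so AC50 marks enhancers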
Method in brief: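 HEK293T cells stably expressing AR and SRC-1 fused to Venus YFP fragments, imaged 8 h after dosing. Complementation fluorescence scored as nuclear/cytoplasmic ratio at 488 nm in at least 400 cells per image; gain fitted versus DMSO.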

[6] = target: Estrogen receptor (Homo sapiens) (UniProt P03372); test: NVS_NR_hER: NovaScreen (NVS) Nuclear Receptor Binding Assay for human Estrogen Receptor (ER) (AID 2283348)
Method in brief: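 Radioligand competitive displacement binding to estrogen receptor from MCF7 extract, cell-free; 18 h after dosing, scintillation read-out. Primary screen in duplicate at 25 uM; actives followed up in concentration series; loss of signal vs DMSO.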

Which outcome [1] does the source give for ClC(Cl)=C(Cl)C(Cl)=C(Cl)Cl here?
The outcome was “inactive”.

What about the outcome [2] of the same compound?
Its outcome is “inactive”.

Which outcome [1] does the source give for Clc1nc(Cl)nc(Cl)n1 here?
Its outcome is “inactive”.

What about the outcome [2] of the same compound?
Its outcome is “inactive”.

For C1CCC(NC2CCCCC2)CC1, which outcome [1] is on record?
The outcome was “inactive”.

What about the outcome [2] of the same compound?
Its outcome is “inactive”.

Which results are given for O=[N+]([O-])c1ccc(O)c([N+](=O)[O-])c1?
outcome [1]: inactive; outcome [2]: inactive; outcome [3]: inactive; outcome [4]: inactive; outcome [5]: inactive

How did the outcome [1] turn out when Cl/C=C/Cl was run?
The outcome was “inactive”.

And the outcome [2]?
The outcome was “inactive”.

What does the source list for CC(C)(C)c1cc(O)ccc1O?
outcome [6]: inactive; outcome [1]: inactive; outcome [2]: inactive

Which results are given for CC(=O)c1cc(C(C)(C)C)cc2c1CCC2(C)C?
outcome [1]: inactive; outcome [2]: inactive

For COc1ccc(C=O)cc1, which outcome [1] is on record?
The outcome was “inactive”.

And the outcome [2]?
The outcome was “inactive”.

What does the source list for OCC(O)CCl (stereo not given)?
outcome [1]: inactive; outcome [2]: inactive

O=c1[nH]c(=O)[nH]c(=O)[nH]1 was tested. Which outcome [4] did it give?
Its outcome is “inactive”.

And the outcome [5]?
The outcome was “inactive”.

Which outcome [1] does the source give for C=CC#N here?
The outcome was “inactive”.

What about the outcome [2] of the same compound?
The outcome was “inactive”.

What about the outcome [3] of the same compound?
The outcome was “inactive”.

What does the source list for CC(C)c1cccc(C(C)C)c1O?
outcome [1]: inactive; outcome [2]: inactive; outcome [3]: inactive; outcome [4]: inactive; outcome [5]: inactive

With [O-][Cl+2]([O-])O as the compound, how does the outcome [1] read?
The outcome was “inactive”.

And the outcome [2]?
The outcome was “inactive”.

What about the outcome [3] of the same compound?
The outcome was “inactive”.

How did the outcome [1] turn out when COP(=O)(OC)OC was run?
Its outcome is “inactive”.

And the outcome [2]?
Its outcome is “inactive”.

What about the outcome [4] of the same compound?
Its outcome is “inactive”.

With N#CN=C(N)N as the compound, how does the outcome [1] read?
The outcome was “inactive”.

And the outcome [2]?
The outcome was “inactive”.

What about the outcome [3] of the same compound?
Its outcome is “inactive”.

With C=C(C)C#N as the compound, how does the outcome [1] read?
The outcome was “inactive”.

What about the outcome [2] of the same compound?
Its outcome is “inactive”.

What about the outcome [3] of the same compound?
Its outcome is “inactive”.

With C=CCc1ccc(OC)cc1 as the compound, how does the outcome [5] read?
Its outcome is “inactive”.

How did the outcome [1] turn out when c1cc[c]([Hg][c]2ccccc2)cc1 was run?
The outcome was “inactive”.

And the outcome [2]?
Its outcome is “inactive”.

What about the AC50 [4] of the same compound?
The AC50 was 41.9 µM (active).

What about the AC50 [5] of the same compound?
The AC50 was 32.2 µM (active).

Which results are given for CNC?
outcome [1]: inactive; outcome [2]: inactive

What does the source list for O=C1CCCN1?
outcome [6]: inactive; outcome [1]: inactive; outcome [2]: inactive

How did the outcome [6] turn out when CC(C)(OO)c1ccccc1 was run?
Its outcome is “inactive”.

What about the outcome [1] of the same compound?
Its outcome is “inactive”.

What about the outcome [2] of the same compound?
Its outcome is “inactive”.

CC(=O)C=C(C)C was tested. Which AC50 [1] did it give?
Its AC50 is 26.6 µM (active).

And the outcome [2]?
The outcome was “inactive”.

How did the outcome [1] turn out when Cc1ccc2ccccc2c1C was run?
Its outcome is “inactive”.

What about the outcome [2] of the same compound?
The outcome was “inactive”.

And the outcome [3]?
The outcome was “inactive”.

And the outcome [4]?
The outcome was “inactive”.

What about the outcome [5] of the same compound?
The outcome was “inactive”.

With CCC1(c2ccc(N)cc2)CCC(=O)NC1=O (stereo not given) as the compound, how does the outcome [6] read?
Its outcome is “inactive”.

What about the outcome [1] of the same compound?
Its outcome is “inactive”.

What about the outcome [2] of the same compound?
Its outcome is “inactive”.

What about the outcome [4] of the same compound?
Its outcome is “inactive”.

What about the outcome [5] of the same compound?
Its outcome is “inactive”.

ClC1(Cl)C2(Cl)C3(Cl)C4(Cl)C(Cl)(Cl)C5(Cl)C3(Cl)C1(Cl)C5(Cl)C24Cl (stereo not given) was tested. Which outcome [1] did it give?
Its outcome is “inactive”.

What about the outcome [2] of the same compound?
The outcome was “inactive”.

What about the outcome [4] of the same compound?
Its outcome is “inactive”.

And the outcome [5]?
The outcome was “inactive”.

Which outcome [6] does the source give for O=C(Nc1ccc2[nH]ccc2c1)c1cc2cc(F)ccc2n1Cc1cccc(F)c1 here?
Its outcome is “inactive”.

And the outcome [1]?
The outcome was “inactive”.

And the outcome [2]?
The outcome was “inactive”.

O=C1C(Cl)=C(Cl)C(=O)c2ccccc21 was tested. Which AC50 [1] did it give?
The AC50 was 11.9 µM (active).

And the AC50 [2]?
Its AC50 is 11.9 µM (active).

Which results are given for OCc1ccco1?
outcome [1]: inactive; outcome [2]: inactive; outcome [3]: inactive

What does the source list for CCCCOCCOC(C)=O?
outcome [1]: inactive; outcome [2]: inactive

With COc1ccc(C=O)cc1OC as the compound, how does the outcome [1] read?
Its outcome is “inactive”.

And the outcome [2]?
The outcome was “inactive”.
